In PubChem BioAssay (NCATS):
Records with an inconclusive call do not appear. Activity calls are given as the source filed them. Calls follow the shape of the dose curve; as a rule, active = well fitted curve in the direction sought with a large enough effect; inconclusive = small, poorly fitted or top-dose-only effect, or another doubt; inactive = no such curve, though single readings can be large; an effect the other way counts as inactive or inconclusive.

Key:
MCC-26 = assay: qHTS assay to identify novel small-molecules to repurpose for Merkel cell carcinoma treatment (AID 1296009); settings: MCC and control cell lines, CellTiter-Glo viability, 72 h; series mostly up to 46 µM; also: nearly all actives have a fitted effect of over 60% in size
Method in brief: (§1)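 qHTS format: cells treated with library compounds in DMSO across 8 (NPC) or 11 (MIPE) concentrations. Readout after 72 hr at 37 degree celsius was CellTiter-Glo luminescence.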

MKL-1 = assay: as above; settings: MCC and control cell lines, CellTiter-Glo viability, 72 h; series mostly up to 46 µM
Method in brief: as §1

MKL-2 = assay: as above; settings: MCC and control cell lines, CellTiter-Glo viability, 72 h; series mostly up to 46 µM
Method in brief: as §1

NIH3T3 = assay: as above; settings: MCC and control cell lines, CellTiter-Glo viability, 72 h; at 44.8 µM (top of the series) unless noted
Method in brief: as §1

UISO = assay: as above; settings: MCC and control cell lines, CellTiter-Glo viability, 72 h; series mostly up to 46 µM
Method in brief: as §1

WaGa = assay: as above; settings: MCC and control cell lines, CellTiter-Glo viability, 72 h; series mostly up to 46 µM
Method in brief: as §1

C33A = assay: Primary qHTS to identify gynecologic anti-cancer compounds using libraries of approved drugs and bioactive compounds (AID 1345084); settings: Gynecologic cancer cell panel viability, ATPlite luminescence, 48 h; series mostly up to 57.5 µM; also: nearly all actives have a fitted effect of over 55% in size
Method in brief: (§2)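 Five-point cytotoxicity, 48 h drug exposure at 37 C, 5% CO2, on cells seeded 16 h beforehand. ATP content read by ATPlite luminescence.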

CAOV3 = assay: as above; settings: Gynecologic cancer cell panel viability, ATPlite luminescence, 48 h; series mostly up to 57.5 µM
Method in brief: as §2

CASKI = assay: as above; settings: Gynecologic cancer cell panel viability, ATPlite luminescence, 48 h; series mostly up to 57.5 µM
Method in brief: as §2

Es-2 = assay: as above; settings: Gynecologic cancer cell panel viability, ATPlite luminescence, 48 h; series mostly up to 57.5 µM
Method in brief: as §2

HeLa = assay: as above; settings: Gynecologic cancer cell panel viability, ATPlite luminescence, 48 h; series mostly up to 57.5 µM
Method in brief: as §2

Hek293T = assay: as above; settings: Gynecologic cancer cell panel viability, ATPlite luminescence, 48 h, control line for the selectivity index; series mostly up to 57.5 µM
Method in brief: as §2

JEG-3 = assay: as above; settings: Gynecologic cancer cell panel viability, ATPlite luminescence, 48 h; series mostly up to 57.5 µM
Method in brief: as §2

OV90 = assay: as above; settings: Gynecologic cancer cell panel viability, ATPlite luminescence, 48 h; series mostly up to 57.5 µM
Method in brief: as §2

PA-1 = assay: as above; settings: Gynecologic cancer cell panel viability, ATPlite luminescence, 48 h; series mostly up to 57.5 µM
Method in brief: as §2

SKOV3 = assay: as above; settings: Gynecologic cancer cell panel viability, ATPlite luminescence, 48 h; series mostly up to 57.5 µM
Method in brief: as §2

Tov-21-G = assay: as above; settings: Gynecologic cancer cell panel viability, ATPlite luminescence, 48 h; series mostly up to 57.5 µM
Method in brief: as §2

Tov112D = assay: as above; settings: Gynecologic cancer cell panel viability, ATPlite luminescence, 48 h; series mostly up to 57.5 µM
Method in brief: as §2

[1] = Drug repurposing screens with cells derived from glioblastoma tumor samples (AID 1345199); settings: GBM patient neurospheres viability, ATP luminescence, 48 h; also: nearly all actives have a fitted effect of over 40% in size
Method in brief: (§3)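 Four patient lines of CD133+ GBM neurospheres were screened at several concentrations; hits were retested in those lines plus three slower-growing GBM lines, using 48-hour treatment and ATP-based viability.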

astro = assay: as above; settings: viability, ATP luminescence, 48 h; series mostly up to 45.9 µM
Method in brief: as §3

[2] = at 45.9 µM (top of the series), tumour line B
[3] = at 46.1 µM (top of the series), tumour line C
[4] = at 45.9 µM (top of the series), tumour line D
% is scaled to controls: 0 for no effect and ±100 for the full control effect.

O=C(O)CSCC(=O)NC1CCSC1=O (centres undefined)
inactive: Potency (MCC-26) | Potency (MKL-1) | Potency (MKL-2) | outcome (NIH3T3) | Potency (UISO) | Potency (WaGa) | Potency (C33A) | Potency (CAOV3) | Potency (CASKI) | Potency (Es-2) | Potency (HeLa) | Potency (Hek293T) | Potency (JEG-3) | Potency (OV90) | Potency (PA-1) | Potency (SKOV3) | Potency (Tov-21-G) | Potency (Tov112D) | activity, negative = cell killing [1, 2] -7.24% | activity, negative = cell killing [1, 3] 18.1% | Potency (astro)

NC(=O)c1ccc2[nH]ccc2c1
inactive: Potency (MCC-26) | Potency (MKL-1) | Potency (MKL-2) | Potency (UISO) | Potency (WaGa)

COc1ncnc(NS(=O)(=O)c2ccc(N)cc2)c1OC
inactive: Potency (MCC-26) | Potency (MKL-1) | Potency (MKL-2) | Potency (UISO) | Potency (WaGa) | Potency (C33A) | Potency (CAOV3) | Potency (CASKI) | Potency (Es-2) | Potency (HeLa) | Potency (Hek293T) | Potency (JEG-3) | Potency (OV90) | Potency (PA-1) | Potency (SKOV3) | Potency (Tov-21-G) | Potency (Tov112D) | activity, negative = cell killing [1, 2] -5.91% | activity, negative = cell killing [1, 4] -22.1% | activity, negative = cell killing [1, 3] -21.2% | Potency (astro)

S=P(N1CC1)(N1CC1)N1CC1
inactive: Potency (MCC-26) | Potency (MKL-1) | Potency (MKL-2) | Potency (UISO) | Potency (WaGa) | Potency (C33A) | Potency (CAOV3) | Potency (Es-2) | Potency (Hek293T) | Potency (JEG-3) | Potency (PA-1) | Potency (SKOV3) | Potency (Tov-21-G) | Potency (Tov112D) | activity, negative = cell killing [1, 2] -13.6% | activity, negative = cell killing [1, 4] -2.85% | activity, negative = cell killing [1, 3] -0.68% | activity, negative = cell killing ([1]; at 91.6 µM (top of the series), tumour line B) -15.1% | activity, negative = cell killing ([1]; at 91.6 µM (top of the series), tumour line D) -14.2% | activity, negative = cell killing ([1]; at 99.2 µM (top of the series), tumour line C) -13% | Potency (astro)

NC(=O)c1cccnc1
inactive: Potency (MCC-26) | Potency (MKL-1) | Potency (MKL-2) | Potency (UISO) | Potency (WaGa) | Potency (C33A) | Potency (CASKI) | Potency (Es-2) | Potency (HeLa) | Potency (Hek293T) | Potency (JEG-3) | Potency (OV90) | Potency (PA-1) | Potency (SKOV3) | Potency (Tov-21-G) | Potency (Tov112D) | activity, negative = cell killing [1, 2] -7.44% | activity, negative = cell killing [1, 4] -0.242% | activity, negative = cell killing ([1]; at 46 µM (top of the series), tumour line A) -16% | activity, negative = cell killing [1, 3] 4.44% | Potency (astro)

COc1cc(NS(=O)(=O)c2ccc(N)cc2)nc(OC)n1
inactive: Potency (MCC-26) | Potency (MKL-1) | Potency (MKL-2) | Potency (UISO) | Potency (WaGa) | Potency (C33A) | Potency (CAOV3) | Potency (CASKI) | Potency (Es-2) | Potency (Hek293T) | Potency (JEG-3) | Potency (PA-1) | Potency (SKOV3) | Potency (Tov-21-G) | Potency (Tov112D) | activity, negative = cell killing ([1]; at 20 µM (top of the series), tumour line C) -7.42% | activity, negative = cell killing ([1]; at 21.2 µM (top of the series), tumour line B) -12.9% | activity, negative = cell killing ([1]; at 21.2 µM (top of the series), tumour line D) -12.1% | activity, negative = cell killing ([1]; at 21.3 µM (top of the series), tumour line A) -9.97% | Potency (astro)
